Consider eleven molecules from PubChem BioAssay (NCATS).

A short description of experiment [1]: qHTS for identification of novel therapeutic agents for treatment of microphthalmiaassociated transcription factor (MiT) renal cell carcinoma (RCC) (AID 1963991; calls by dose curve; note: potency is the fitted concentration of half-maximal effect). The following applies: CellTiter-Glo, 48 h; for Potency: active = Z-AUC below -0.8 in all three lines; for z-score: stronger effect = lower value. Put shortly:
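Viability of three TFE3-fusion renal carcinoma lines measured by CellTiter-Glo after 48 h treatment with each of 1912 compounds at 11 concentrations. Responses scaled between DMSO (100%) and empty wells (0%) before curve fitting.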
For orientation: Quantitative high-throughput screening tests each substance at several concentrations.

A short description of experiment [2]: qHTS profiling for inhibitors of Plasmodium falciparum proliferation (AID 504749).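 Note: 0% = DMSO vehicle and full inhibition = artemisinin control; nearly all actives have a fitted effect of over 60% in size.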 Conditions: P. falciparum in erythrocytes, SYBR Green DNA, 72 h, at 28.7 µM (top of the series). Put shortly: (§1)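 Each compound contacts P. falciparum-infected red blood cells for 72 h at 37 C; lysis buffer (Tris, EDTA, saponin, Triton X, SYBR Green I) is added and fluorescence measured next morning; values normalized to controls.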

The test system of the next experiment is 3D7. The experiment is described as above. The following applies: P. falciparum in erythrocytes, SYBR Green DNA, 72 h; series mostly up to 28.7 µM. Put shortly: as §1
A further experiment concerns 7G8. The experiment is described as above. Conditions: P. falciparum in erythrocytes, SYBR Green DNA, 72 h; series mostly up to 28.7 µM. Put shortly: as §1
The subject of a further experiment is AA1029. The description is as above. The following applies: P. falciparum in erythrocytes, SYBR Green DNA, 72 h; series mostly up to 28.7 µM. Put shortly: as §1
The subject of the next experiment is AS120. The description is as above. The following applies: P. falciparum in erythrocytes, SYBR Green DNA, 72 h; series mostly up to 28.7 µM. Put shortly:
as §1

For another experiment, the system named is ATS189. Described as above. The following applies: P. falciparum in erythrocytes, SYBR Green DNA, 72 h; series mostly up to 28.7 µM. Put shortly: as §1
In the next experiment the test system is ATS95. Described as above. The following applies: P. falciparum in erythrocytes, SYBR Green DNA, 72 h; series mostly up to 28.7 µM. Put shortly:
as §1

Another experiment concerns C2A. The description is as above. The following applies: P. falciparum in erythrocytes, SYBR Green DNA, 72 h; series mostly up to 28.7 µM. Put shortly: as §1
Another experiment concerns CP185. The description is as above. Conditions: P. falciparum in erythrocytes, SYBR Green DNA, 72 h; series mostly up to 28.7 µM. Put shortly:
as §1

The subject of a further experiment is CP191. Described as above. Conditions: P. falciparum in erythrocytes, SYBR Green DNA, 72 h; series mostly up to 28.7 µM. Put shortly: as §1
A further experiment relates to CP192. The experiment is described as above. The following applies: P. falciparum in erythrocytes, SYBR Green DNA, 72 h; series mostly up to 28.7 µM. Put shortly:
as §1

The next experiment concerns CP194. The description is as above. Conditions: P. falciparum in erythrocytes, SYBR Green DNA, 72 h; series mostly up to 28.7 µM. Put shortly:
as §1

In a further experiment the test system is CP201. The experiment is described as above. Conditions: P. falciparum in erythrocytes, SYBR Green DNA, 72 h; series mostly up to 28.7 µM. Put shortly:
as §1

The subject of another experiment is CP203. The experiment is described as above. The following applies: P. falciparum in erythrocytes, SYBR Green DNA, 72 h; series mostly up to 28.7 µM. Put shortly:
as §1

The test system of a further experiment is CP211. The description is as above. The following applies: P. falciparum in erythrocytes, SYBR Green DNA, 72 h; series mostly up to 28.7 µM. Put shortly:
as §1

A further experiment has as its system CP215. The experiment is described as above. Conditions: P. falciparum in erythrocytes, SYBR Green DNA, 72 h; series mostly up to 28.7 µM. Put shortly: as §1
Another experiment concerns CP217. Described as above. Conditions: P. falciparum in erythrocytes, SYBR Green DNA, 72 h; series mostly up to 28.7 µM. Put shortly: as §1
The next experiment deals with CP237. The description is as above. The following applies: P. falciparum in erythrocytes, SYBR Green DNA, 72 h; series mostly up to 28.7 µM. Put shortly:
as §1

Where [3] appears, read: TFE3-RCC UOK109 viability, measured here: UOK109 Z-AUC.
The mark [4] stands for this setting: TFE3-RCC viability, measured here: UOK124 Z-AUC.
Where [5] appears, read: TFE3-RCC viability, measured here: UOK145 Z-AUC.

Results filed as inconclusive are left out. The source made the active and inactive calls. Unless noted, calls come from the whole dose curve; as a rule, active = well fitted inhibition curve with a large enough effect; inconclusive = small, poorly fitted or top-dose-only effect; inactive = flat fitted curve, though single readings scatter.

For `CCc1cnn2c(NCc3ccc[n+]([O-])c3)cc(N3CCCC[C@@H]3CCO)nc12`, the Potency in [1] (TFE3-RCC UOK109 viability) was 59 nM (active). The z-score was -2.34 in [1] (setting [3]), -1.76 in [1] (setting [4]) and -1.93 in experiment [1] (setting [5]).

Consider `COc1cccc2c1C(=O)c1c(O)c3c(c(O)c1C2=O)C[C@@](O)(C(C)=O)C[C@H]3O[C@H]1C[C@H](N)[C@H](O)[C@H](C)O1`, for which the Potency in [1] (TFE3-RCC UOK109 viability) was 296 nM (active). Moreover, the z-score in experiment [1] (setting [3]) is -1.65; in experiment [1] (setting [4]) it was -2.33; in [1] (setting [5]), -1.35.

Regarding `CS[C@H]1SC[C@@H]2C(=O)N(C)[C@H](C(C)C)C(=O)OC[C@H](NC(=O)c3cnc4ccccc4n3)C(=O)N[C@H](C)C(=O)N(C)[C@@H]1C(=O)N(C)[C@H](C(C)C)C(=O)OC[C@H](NC(=O)c1cnc3ccccc3n1)C(=O)N[C@H](C)C(=O)N2C`, the Potency in [1] (TFE3-RCC UOK109 viability) was 8.33 nM (active). Further, the z-score is -2.31 in experiment [1] (setting [3]), -3.01 in experiment [1] (setting [4]) and -2.26 in experiment [1] (setting [5]).

With `CCN1CCN(C(=O)N[C@H](C(=O)N[C@@H]2C(=O)N3C(C(=O)O)=C(CSc4nnnn4C)CS[C@@H]23)c2ccc(O)cc2)C(=O)C1=O`, the results for the z-score in [1] (setting [3]), in experiment [1] (setting [4]) and in [1] (setting [5]) were 3.06, 1.43 and 2.48, respectively.

As to `COc1ccc2c(c1OC)C(=O)OC2[C@H]1c2c(cc3c(c2OC)OCO3)CCN1C` (stereo partly drawn), the figures for the activity, negative = inhibition in experiment [2] (parasite line A) and in experiment [2] (parasite line B) were 5.64% (inactive) and 5.33% (inactive), respectively. Besides, the Potency entry with 3D7, with 7G8, in the experiment on AA1029, in the experiment on AS120, with ATS189 and in the experiment on ATS95 was “inactive” throughout. Also, the Potency entry with C2A, with CP185, with CP191, in the experiment with CP192, with CP194 and with CP201 was “inactive” in each case. In addition, the Potency result in the experiment on CP203, in the experiment on CP211, with CP215, with CP217 and with CP237 was “inactive” in each case.

Regarding `C[C@H](CCC(=O)O)[C@H]1CC[C@H]2[C@@H]3[C@H](O)C[C@@H]4C[C@H](O)CC[C@]4(C)[C@@H]3CC[C@]12C`, the z-score in experiment [1] (setting [3]) came to 0.305; in experiment [1] (setting [4]), 0.277; in experiment [1] (setting [5]), 0.171.

As for `Cc1ccc([N+](=O)[O-])cc1S(=O)(=O)N(C)N=Cc1cnc2ccc(Br)cn12`, in experiment [1] (TFE3-RCC UOK109 viability), the Potency was 23.5 nM (active). The z-score in experiment [1] (setting [3]) is -2.11; in experiment [1] (setting [4]) it was -3.04; in [1] (setting [5]) it was -2.3.

In the case of `CC(C)(O)[C@H]1CC[C@@](C)([C@H]2[C@@H](O)C[C@@]3(C)[C@@H]4C[C@H](O[C@@H]5O[C@H](CO)[C@@H](O)[C@H](O)[C@@H]5O)[C@H]5C(C)(C)[C@@H](O[C@@H]6OC[C@@H](O)[C@H](O)[C@@H]6O)CC[C@@]56C[C@@]46CC[C@]23C)O1`, the z-score in [1] (setting [3]) is 0.913; in experiment [1] (setting [4]), 0.41; in experiment [1] (setting [5]), 0.699.

Turning to `CC1(C)[C@H](O[C@H]2O[C@H](C(=O)O)[C@@H](O)[C@H](O)[C@H]2O[C@@H]2O[C@H](C(=O)O)[C@@H](O)[C@H](O)[C@H]2O)CC[C@@]2(C)[C@H]1CC[C@]1(C)[C@H]2C(=O)C=C2[C@H]3C[C@@](C)(C(=O)O)CC[C@]3(C)CC[C@]21C`, the z-score in experiment [1] (setting [3]) was determined as 0.831; in [1] (setting [4]) it was 0.728; in [1] (setting [5]), 0.774.

Turning to `CCC[C@H]1C[C@H](C(=O)N[C@@H]([C@@H]2O[C@@H](SC)[C@@H](O)[C@@H](O)[C@@H]2O)[C@H](C)Cl)N(C)C1`, the z-score is 0.606 in [1] (setting [3]), 0.328 in [1] (setting [4]) and -0.0561 in experiment [1] (setting [5]).

Regarding `N[C@H]1CN(c2c(F)cc3c(=O)c(C(=O)O)cn(C4C[C@@H]4F)c3c2Cl)CC12CC2` (stereo partly drawn), the z-score in experiment [1] (setting [3]) is 0.717; in experiment [1] (setting [4]), 1.4; in experiment [1] (setting [5]), -0.145.
